Mtb MenB inh: M. tuberculosis MenB inhibitors, primary screen, biochemical, absorbance; actives 0.43% (n = 100,000); 1,4-dihydroxy-2-naphthoyl-CoA synthase (Mycobacterium tuberculosis (strain ATCC 25618 / …; AID 540299, 2011; inhibition, % (concentration not given with the values); MenB enzyme assay, absorbance read-out; in the data active = inhibition above about 21%, passing the limit was not always enough
Target sequence (P9WNP5 whole entry, looked up): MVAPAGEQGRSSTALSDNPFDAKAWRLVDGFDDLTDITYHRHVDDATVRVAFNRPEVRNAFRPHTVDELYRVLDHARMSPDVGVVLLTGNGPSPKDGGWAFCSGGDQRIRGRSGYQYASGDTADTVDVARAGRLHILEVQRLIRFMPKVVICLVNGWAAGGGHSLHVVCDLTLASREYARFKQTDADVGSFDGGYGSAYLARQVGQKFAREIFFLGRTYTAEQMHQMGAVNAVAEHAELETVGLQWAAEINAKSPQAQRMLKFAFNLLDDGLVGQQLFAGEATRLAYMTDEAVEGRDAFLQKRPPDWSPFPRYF
AID504770: growth inhibition of E. coli YBA685, primary screen, V. cholerae RctB inhibitors. E. coli YBA685 rctB-dependent plasmid, OD600 growth, 3 h; stronger effect = lower value. z-score (test concentration not listed). actives 0.27% (n = 130,000). AID 504770, 2011; in the data active = z-score below about -2, passing the limit was not always enough
Polio RdRp inh: poliovirus RdRp elongation inhibitors, primary screen, biochemical, fluorescence polarization, total intensity | poliovirus polymerase elongation; stronger effect = lower value | Genome polyprotein (Poliovirus type 1 (strain Mahoney)), P03300 | actives 0.66% (n = 150,000) | % elongation, % (compound at 16.7 µg/mL); in the data active = % elongation below about 90%
Mtb MbtI inh: MbtI salicylate synthase inhibitors, primary screen, biochemical, fluorescence intensity; AID 493033, 2011; actives 0.89% (n = 100,000); purified MbtI enzyme, fluorescence intensity read-out; inhibition, % (concentration not given with the values); P9WFX0; in the data active = inhibition mostly above about 56%, no sharp cut-off; inactive = mostly below about 77%
An asterisk follows results filed as active. In the library only some 1.4% were active in any assay of this set; here they are far more common.

Results for O=C(O)Cn1c2c(c3ccccc31)CSc1ccc(Cl)cc1-2 ?
Mtb MenB inh: -16; AID504770: -0.3; Polio RdRp inh: 99; Mtb MbtI inh: 96*

How did COc1ccccc1-c1noc(-c2ccccc2C(=O)NCc2ccco2)n1 do in these assays?
Mtb MenB inh: -17; AID504770: -0.45; Polio RdRp inh: 105; Mtb MbtI inh: 59*

How did CCCN=c1ssc(=O)n1CCC do in these assays?
Mtb MenB inh: 0; AID504770: -1.5; Polio RdRp inh: 91; Mtb MbtI inh: 67*

What do the screens show for `CCc1ccc(NC(=O)/C=C/c2ccco2)cc1`?
Mtb MenB inh: 6; AID504770: -0.7; Polio RdRp inh: 98; Mtb MbtI inh: 15

What do the screens show for `CO[C@@H]1[C@@H](OC(N)=O)[C@@H](O)[C@H](Oc2ccc3c(O)c(NC(=O)c4ccc(O)c(CC=C(C)C)c4)c(=O)oc3c2C)OC1(C)C`?
Mtb MenB inh: 2; AID504770: 0.3; Polio RdRp inh: 99; Mtb MbtI inh: 4

How did Cc1cccc2nc(CSC(=S)NCc3cccnc3)cn12 do in these assays?
AID504770: -3.7*

How did Cc1nc2ccccc2c(=O)n1-c1ccc(C(=O)NC(C)c2ccccn2)cc1 (stereo unspecified) do in these assays?
Mtb MenB inh: -35; AID504770: 1.8; Polio RdRp inh: 34*; Mtb MbtI inh: 0

What do the screens show for `CCOC(=O)c1c(NC(=O)c2cc(-c3cccc(Cl)c3)on2)sc(C)c1C`?
Polio RdRp inh: 96

How did Cc1cc(C)c(C(=O)O)c(Cl)n1 do in these assays?
Mtb MenB inh: -26; AID504770: 1.6; Polio RdRp inh: 80*; Mtb MbtI inh: 0

How did CC(NS(=O)(=O)c1cccc(Cl)c1)C(=O)N(C)C1CCN(C)CC1 (stereo unspecified) do in these assays?
Mtb MenB inh: -36; AID504770: -5.3*; Polio RdRp inh: 106; Mtb MbtI inh: -11

What do the screens show for `Cc1ccc(N2CS(=O)(=O)CC2=O)cc1`?
AID504770: -0.05

How did C=CCN(CC=C)C(=O)c1cccc(OC)c1 do in these assays?
Mtb MenB inh: 1; AID504770: 0.45; Polio RdRp inh: 105

How did CN1C(=O)C(=Cc2cccs2)C(=O)N(C)C1=S do in these assays?
Mtb MenB inh: -9; AID504770: -0.75; Polio RdRp inh: 103; Mtb MbtI inh: 16

What do the screens show for `CCOc1ccc(NC(=O)c2c(NC(=O)c3ccncc3)sc3c2CCC(C(C)(C)C)C3)cc1` (stereo unspecified)?
Polio RdRp inh: 83*

Results for CC1CCCC(C)N1C(=O)COC(=O)c1ccc(Cl)cc1Cl (stereo unspecified) ?
AID504770: 0.4; Polio RdRp inh: 102; Mtb MbtI inh: -9

How did O=S(=O)(c1ccc2oc(=S)n(CN3CCOCC3)c2c1)N1CCOCC1 do in these assays?
Mtb MenB inh: -2; AID504770: -0.3; Polio RdRp inh: 62*; Mtb MbtI inh: 77

How did O=C1COc2ccc(-c3cc(-c4ccccc4)c4c(n3)-c3ccccc3OC4)cc2N1 do in these assays?
Polio RdRp inh: 109

What do the screens show for `COC(=O)N/N=C1/C(=O)c2cccc3cccc1c23`?
Mtb MenB inh: -9; AID504770: 0.4; Polio RdRp inh: 99; Mtb MbtI inh: -1

What do the screens show for `O=C(Cc1coc2cc(O)ccc12)OCc1ccccc1C(F)(F)F`?
Mtb MenB inh: -17; AID504770: -0.15; Polio RdRp inh: 100; Mtb MbtI inh: -8

Results for Cc1ccccc1NC(=O)C1(N(C)C(=O)Cn2nnnc2N)CCCCC1 ?
Mtb MenB inh: -16; AID504770: -0.35; Polio RdRp inh: 103

Results for S=c1[nH]nc(SCc2cccs2)s1 ?
Mtb MenB inh: 3; AID504770: 0.15; Polio RdRp inh: 98; Mtb MbtI inh: 102*

How did COc1ccc(NC(=O)c2ccco2)cc1NC(=O)c1ccc(C)c(C)c1 do in these assays?
Polio RdRp inh: 104

How did O=C(CC12CC3CC(CC(C3)C1)C2)Nc1c(O)c2ccccc2oc1=O do in these assays?
Mtb MenB inh: 14; AID504770: 1.8; Polio RdRp inh: 104; Mtb MbtI inh: 12

How did COCCCNC(=O)CCC(=O)NNc1nc2ccccc2c2nc(C)nn12 do in these assays?
Polio RdRp inh: 24*

How did Oc1ccc(NC(=S)Nc2ccc(O)cc2)cc1 do in these assays?
Mtb MenB inh: -4; AID504770: -0.1; Polio RdRp inh: 106; Mtb MbtI inh: -4

What do the screens show for `O=C1C=CC(=O)N1c1ccccc1Br`?
AID504770: -3.3*; Polio RdRp inh: 104; Mtb MbtI inh: 99*

Results for COC(=O)c1ccc(C(=S)NCC(OC)OC)cc1 ?
Mtb MenB inh: -61; AID504770: 0.1; Polio RdRp inh: 79*; Mtb MbtI inh: 87*

How did O=C(/C=C/c1ccccc1)Oc1nc2ccccc2s1 do in these assays?
Mtb MenB inh: 3; AID504770: 0.3; Polio RdRp inh: 85*

What do the screens show for `COc1cc(/C=C2/OC(=S)N(C)C2=O)ccc1O`?
Mtb MenB inh: -141; AID504770: -0.25; Polio RdRp inh: 109; Mtb MbtI inh: 7

How did CCCOC(=O)c1c(NC(=O)CSc2nc(-c3ccco3)cc(C(F)(F)F)n2)sc(C(=O)N(C)C)c1C do in these assays?
Mtb MenB inh: -3; AID504770: -0.1; Polio RdRp inh: 99; Mtb MbtI inh: 37

What do the screens show for `COc1ccc(-c2csc3ncc(S(=O)(=O)c4ccc(F)c(Cl)c4)c(=O)n23)cc1OC`?
Mtb MenB inh: -4; AID504770: 0.5; Polio RdRp inh: 101; Mtb MbtI inh: 15

Results for N#CCc1ccc(OC(F)F)cc1 ?
Mtb MenB inh: -14; AID504770: 0.15; Polio RdRp inh: 31*; Mtb MbtI inh: 0

How did Cc1ccc(S(=O)(=O)N2CCN(Cn3nc(C)sc3=S)CC2)c(C)c1 do in these assays?
Mtb MenB inh: 15; AID504770: 1.5; Polio RdRp inh: 106; Mtb MbtI inh: 68*

How did N#CC1=C(S)NC(=O)C(C#N)C12CCCCC2 (stereo unspecified) do in these assays?
Mtb MenB inh: -30; AID504770: -0.35; Polio RdRp inh: 104; Mtb MbtI inh: 91*

Results for O=C(OCC(=O)N1CCN(c2ccccc2)CC1)c1ccc(-c2ccc(O)cc2)cc1 ?
Mtb MenB inh: 2; AID504770: -0.45; Polio RdRp inh: 103; Mtb MbtI inh: 38

What do the screens show for `O=C1CSc2ccc(C(=O)N3CCN(S(=O)(=O)/C=C/c4ccccc4)CC3)cc2N1`?
Mtb MenB inh: -12; AID504770: -0.5; Polio RdRp inh: 100; Mtb MbtI inh: 4

Results for FC(F)Oc1ccc(NC(=S)NNc2nc3ccccc3[nH]2)cc1 ?
Mtb MenB inh: 1; AID504770: 0.6; Polio RdRp inh: 44*; Mtb MbtI inh: 95

How did Cc1n[nH]c(C)c1SCC(=O)O do in these assays?
Mtb MenB inh: -13; AID504770: 0.05; Polio RdRp inh: 105; Mtb MbtI inh: 10

Results for O=C(O)c1ccc(C2Nc3ccccc3C3C=CCC32)cc1 (stereo unspecified) ?
Mtb MenB inh: -18; AID504770: 2.5; Polio RdRp inh: 59*
